Assay outcomes: PubChem, National Center for Advancing Translational Sciences (NCATS)
NPR1 antag: Natriuretic polypeptide receptor (hNpr1) antagonism - Primary qHTS; HEK293 hNpr1 GloSensor cGMP, ANP-stimulated luminescence; Potency, µM (titrated, usually from 46.3 µM), usual class: inhibitors; actives 1.6% (n = 76,000); calls by dose curve; note: nearly all actives have a fitted effect of over 60% in size
Target sequence (P16066 whole entry, looked up): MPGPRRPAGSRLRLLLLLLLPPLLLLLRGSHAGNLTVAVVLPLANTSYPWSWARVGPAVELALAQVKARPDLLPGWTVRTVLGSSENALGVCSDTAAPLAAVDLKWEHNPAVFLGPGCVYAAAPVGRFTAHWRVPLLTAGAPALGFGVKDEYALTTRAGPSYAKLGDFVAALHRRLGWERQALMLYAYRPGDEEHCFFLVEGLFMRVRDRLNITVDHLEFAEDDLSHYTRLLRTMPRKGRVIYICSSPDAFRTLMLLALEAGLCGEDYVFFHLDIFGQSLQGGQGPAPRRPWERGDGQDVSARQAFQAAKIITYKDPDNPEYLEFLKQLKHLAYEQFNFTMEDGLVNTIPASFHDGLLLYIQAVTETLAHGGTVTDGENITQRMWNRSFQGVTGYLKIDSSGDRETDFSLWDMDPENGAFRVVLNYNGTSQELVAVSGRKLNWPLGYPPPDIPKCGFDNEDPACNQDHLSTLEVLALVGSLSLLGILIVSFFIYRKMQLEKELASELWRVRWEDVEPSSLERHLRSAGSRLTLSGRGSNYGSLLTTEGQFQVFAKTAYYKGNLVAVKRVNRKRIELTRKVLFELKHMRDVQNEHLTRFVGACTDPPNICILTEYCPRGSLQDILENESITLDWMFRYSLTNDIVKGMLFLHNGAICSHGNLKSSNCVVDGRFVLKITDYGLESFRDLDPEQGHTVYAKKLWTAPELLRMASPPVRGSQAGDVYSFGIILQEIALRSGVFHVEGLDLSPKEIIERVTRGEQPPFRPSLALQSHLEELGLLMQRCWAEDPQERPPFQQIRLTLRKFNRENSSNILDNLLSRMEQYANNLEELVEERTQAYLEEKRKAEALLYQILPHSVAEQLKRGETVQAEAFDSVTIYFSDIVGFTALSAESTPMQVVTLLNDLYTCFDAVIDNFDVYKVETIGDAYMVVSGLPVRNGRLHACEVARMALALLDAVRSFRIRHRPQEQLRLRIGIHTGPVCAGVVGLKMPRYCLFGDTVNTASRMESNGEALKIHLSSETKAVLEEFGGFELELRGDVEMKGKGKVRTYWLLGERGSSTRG
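HEK293 cells stably expressing human Npr1 and cGMP GloSensor pGS-40F, loaded 2 h with 2% GloSensor reagent, given compound 30 min at room temperature. Luminescence read before and 20 min after 0.1 nM hNppA.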
FLuc inh-1: Firefly luciferase inhibition profiling of diverse chemical library using quantitative high-throughput screening; Luciferin 4-monooxygenase (Photinus pyralis), P08659; actives 2.5% (n = 76,000); Potency, µM (titrated, usually from 115 µM), usual class: inhibitors; purified P. pyralis luciferase, luminescence, biochemical; note: nearly all actives have a fitted effect of over 65% in size
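FLuc 10nM, D-luciferin 10uM, ATP 10uM, Mg acetate 10mM, Tris acetate pH 7.5, Tween/BSA; cpd qHTS; enzyme added last; CCD luminescence.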
HEK cytotox: Cytotoxic Profiling in HEK 293 Cell Line of Diverse Libraries Using Quantitative High-Throughput Screening; HEK 293 viability, ATP luminescence (CellTiter-Glo), 48-72 h; Potency, µM (highest dose often 115 µM), actives largely listed as inhibitors; actives 6.6% (n = 94,000); AID 1345083, 2018; note: nearly all actives have a fitted effect of over 60% in size
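HEK 293 seeded at 250 cells/well receive compound via pintool. After 48 or 72 hr at 37 degree Celsius, 5% CO2 and 95% humidity, CellTiter-Glo is dispensed and luminescence read following 10 min at room temperature.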
3T3 cytotox: Cytotoxic Profiling in NIH 3T3 Cell Line of Diverse Libraries Using Quantitative High-Throughput Screening; NIH 3T3 viability, CellTiter-Glo ATP luminescence, 48-72 h; Potency, µM (series often up to 96.7 µM), actives largely listed as inhibitors; actives 4.3% (n = 94,000); note: nearly all actives have a fitted effect of over 55% in size
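NIH 3T3 cells at 400 cells/well received 23 nL of compound by pintool and were incubated 48 or 72 h at 37 °C. Viability was read as ATP-coupled CellTiter-Glo luminescence.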
FLuc SDR no ATP: Firefly luciferase (FLuc-C-HiBiT) SDR gain of signal screen - without ATP. shares compounds with FLuc inh-1. Purified FLuc-C-HiBiT, Nano-Glo HiBiT luminescence, no ATP. actives 7.8% (n = 1,300). Potency, µM (top dose mostly 32.7 µM), most hits filed as activators; note: nearly all actives have a fitted effect of over 55% in size
FLuc SDR ATP: Firefly luciferase (FLuc-C-HiBiT) SDR gain of signal screen - plus ATP; shares compounds with FLuc inh-1; purified FLuc-C-HiBiT + ATP, HiBiT complementation luminescence; Potency, µM (titrated, usually from 32.7 µM), actives largely listed as activators; actives 8.7% (n = 1,300); AID 1963319, 2024;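 note: signal reports ligand binding via conformational change of the enzyme rather than luciferase catalysis; nearly all actives have a fitted effect of over 55% in size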
FLuc inh-2: Firefly luciferase (FLuc-C-HiBiT) enzymatic inhibition screen - Functional assay; shares compounds with FLuc inh-1; purified FLuc-C-HiBiT enzyme, luciferin luminescence; Potency, µM (highest dose often 32.7 µM), usual class: inhibitors; actives 42% (n = 1,300); note: nearly all actives have a fitted effect of over 70% in size
Large screens that a line does not name were inactive (follow-up assays come after a bar, where shown). Sampled rows, rich in hits. Any-hit rate of the full collection: about 11%. Unless noted, calls come from the whole dose curve; as a rule, active = well fitted curve in the direction sought with a large enough effect; inconclusive = small, poorly fitted or top-dose-only effect, or another doubt; inactive = no such curve, though single readings can be large; an effect the other way counts as inactive or inconclusive.

COc1ccc(NC(=O)c2cc3c(n2C)CCN(Cc2ccc(F)cc2)C3)cc1	FLuc inh-1 inconclusive, HEK cytotox inconclusive, 3T3 cytotox inconclusive
C[C@@H]1CN(c2cnc3ccccc3n2)CC[C@@]1(O)C1CCC1	NPR1 antag inconclusive, FLuc inh-1 4µM, HEK cytotox inconclusive, 3T3 cytotox inconclusive | FLuc SDR no ATP inactive | FLuc SDR ATP inactive | FLuc inh-2 inconclusive
Oc1cc(-c2nc3ccccc3s2)cc2c1OCCN(Cc1cccn1-c1ncccn1)C2	none (no result: NPR1 antag, FLuc inh-1, HEK cytotox, 3T3 cytotox) | FLuc SDR no ATP inactive | FLuc SDR ATP inactive | FLuc inh-2 inactive
CN1CCN(c2ccc(-c3cccc(NC(=O)C4CCCCC4)c3)nn2)CC1	FLuc inh-1 14µM, HEK cytotox inconclusive, 3T3 cytotox inconclusive | FLuc SDR no ATP inactive | FLuc SDR ATP inactive | FLuc inh-2 8.8µM
O=C(NCCc1cnc[nH]1)c1ccc2nc(-c3ccc(F)cc3)cn2c1	FLuc inh-1 10µM, HEK cytotox inconclusive, 3T3 cytotox inconclusive | FLuc SDR no ATP inactive | FLuc SDR ATP inactive | FLuc inh-2 inconclusive
Clc1ccc2c(c1)-n1cc(-c3ccccc3)nc1CO2	none (no result: NPR1 antag, FLuc inh-1, HEK cytotox, 3T3 cytotox) | FLuc SDR no ATP inactive | FLuc SDR ATP inactive | FLuc inh-2 inactive
Cc1noc(C)c1-c1cnc(Nc2ccccc2)c2c1CCO2	HEK cytotox inconclusive, 3T3 cytotox inconclusive
COc1ccc(NC(=O)Nc2cccc(-c3ccc(N4CCCCC4)nn3)c2)c(OC)c1	NPR1 antag 7.9µM, FLuc inh-1 0.32µM, HEK cytotox inconclusive | FLuc SDR no ATP inconclusive | FLuc SDR ATP inconclusive | FLuc inh-2 0.99µM
COc1ccc(-c2cc3c(cn2)CN(Cc2cccnc2)CCN3)cc1F	NPR1 antag inconclusive, FLuc inh-1 5µM, HEK cytotox inconclusive | FLuc SDR no ATP inconclusive | FLuc SDR ATP inactive | FLuc inh-2 14µM
O=C(Cc1ccccc1)NCCC1CCN(C(=O)Nc2ccc(F)cc2)CC1	none
COc1ccc(-c2cc3c(cn2)CN(Cc2cccnc2)CCN3)cc1OC	FLuc inh-1 5.6µM, HEK cytotox inconclusive | FLuc SDR no ATP inconclusive | FLuc SDR ATP inactive | FLuc inh-2 14µM
COc1ccc(C(=O)NC2CCCN(c3cc(-c4ccc(F)cc4)[nH]n3)C2)cc1OC (centres undefined)	FLuc inh-1 13µM, HEK cytotox inconclusive | FLuc SDR no ATP inactive | FLuc SDR ATP inactive | FLuc inh-2 inconclusive
Cc1ccc(-n2nc(C)c([C@H]3C=C[C@@H](O)C3)c2C)cc1Cl	NPR1 antag 18µM, FLuc inh-1 1.1µM, HEK cytotox inconclusive, 3T3 cytotox inconclusive | FLuc SDR no ATP inactive | FLuc SDR ATP inconclusive | FLuc inh-2 13µM
COc1ccc(NC(=O)[C@@H]2C[C@@H](c3ccc(F)cc3)N(Cc3ccccc3)C2)cn1	NPR1 antag inconclusive, HEK cytotox inconclusive
Clc1cc(NCCOc2ccccc2)n2nccc2n1	FLuc inh-1 inconclusive, HEK cytotox inconclusive, 3T3 cytotox inconclusive
Cc1cccc(NC(=O)Nc2ccc(F)cc2)n1	none (no result: NPR1 antag, FLuc inh-1, HEK cytotox, 3T3 cytotox) | FLuc SDR no ATP inactive | FLuc SDR ATP inactive | FLuc inh-2 inconclusive
N#C/C(=C\c1ccc(-c2cc(Cl)ccc2Cl)o1)C(=O)Nc1ccccc1C(=O)O	none (no result: NPR1 antag, FLuc inh-1, HEK cytotox, 3T3 cytotox) | FLuc SDR no ATP inactive | FLuc SDR ATP inactive | FLuc inh-2 inconclusive
COc1ccc(-c2cc(N3CCCC(NC(=O)c4ccc(OC)c(OC)c4)C3)n[nH]2)cc1 (centres undefined)	FLuc inh-1 3.2µM, HEK cytotox inconclusive, 3T3 cytotox inconclusive | FLuc SDR no ATP inconclusive | FLuc SDR ATP inconclusive | FLuc inh-2 3.9µM
CCN(C(=O)c1ccc2c(c1)N(S(C)(=O)=O)CC2)c1ccccc1	none
COc1ccc(C(=O)N2CCCC(c3noc(COc4ccccc4F)n3)C2)cc1 (centres undefined)	HEK cytotox inconclusive, 3T3 cytotox inconclusive
Fc1ccc(-n2ncc3c(N4CCCCC4)nc(NN4CCOCC4)nc32)cc1	none (no result: NPR1 antag, FLuc inh-1, HEK cytotox, 3T3 cytotox) | FLuc SDR no ATP inactive | FLuc SDR ATP inactive | FLuc inh-2 inactive
COc1ccc(C(=O)N2CCC3(CC2)N=C(c2ccccc2)NO3)cc1	none
O=C(Cc1ccccc1F)N1CCC(CCOc2ccccc2)C1 (centres undefined)	HEK cytotox inconclusive, 3T3 cytotox inconclusive
CCC(C)(C)NC(=O)c1cccc2c1CCN2C(=O)Nc1cccc(C)c1	FLuc inh-1 7.9µM, HEK cytotox inconclusive | FLuc SDR no ATP inconclusive | FLuc SDR ATP 11µM | FLuc inh-2 7.9µM
COc1ccc(CNC(=O)c2ccc(-c3ccc(N4CCSCC4)nc3)cc2)cc1	none
Cc1cnc(CC2CCCN(C(=O)CCc3c[nH]c4ccccc34)C2)n1C(C)C (centres undefined)	FLuc inh-1 14µM, HEK cytotox inconclusive | FLuc SDR no ATP inactive | FLuc SDR ATP inactive | FLuc inh-2 inactive
COc1ccc(CN2CCCC3(C2)NC(=O)c2ccccc2O3)cc1 (centres undefined)	none
O=C(Nc1cccc(-c2nnc3n2CCCC3)c1)C1CCCC1	none
CCOc1ccccc1NC(=O)Nc1cccc(-c2ccc(N3CCOCC3)nn2)c1	FLuc inh-1 2.8µM, HEK cytotox 25µM, 3T3 cytotox inconclusive | FLuc SDR no ATP inactive | FLuc SDR ATP inconclusive | FLuc inh-2 3.9µM
CC(C)N1CC2(C1)C(=O)N(C)C(=O)[C@@H]1C[C@@H](O)CN12	none
COCCNc1oc(-c2ccc(OC)cc2)nc1C#N	none (no result: NPR1 antag, FLuc inh-1, HEK cytotox, 3T3 cytotox) | FLuc SDR no ATP inactive | FLuc SDR ATP inactive | FLuc inh-2 inconclusive
Cc1ccc([S+](=O)([O-])NCCNC(=O)c2ccc(-c3cncnc3)cc2)cc1	none (no result: NPR1 antag, FLuc inh-1)
CC(=O)c1ccc(NS(=O)(=O)c2cccc(S(=O)(=O)c3ccc(Cl)cc3)c2)cc1	none (no result: NPR1 antag, FLuc inh-1, HEK cytotox, 3T3 cytotox) | FLuc SDR no ATP inactive | FLuc SDR ATP inactive | FLuc inh-2 inactive
CNC(=O)c1cc(C2CC2)nc2c1c(C1CCCN(C(=O)c3ccccc3F)C1)nn2C (centres undefined)	none (no result: NPR1 antag, FLuc inh-1)
COC(=O)[C@@H]1Cc2nc[nH]c2CN1C1CCOCC1	none
O=C(CCC[C@@H]1[C@H]2CCCN3CCC[C@@H](CN1C(=O)c1ccccc1)[C@@H]23)Nc1ccccc1	none
